Results on 98 compounds are retold here after PubChem BioAssay AID2796 (The Scripps Research Institute Molecular Screening Center, 2010).

The whole screen tested about 320,000 compounds, of which about 8,000 (2.5%) were called active. The full list was thinned out, with actives kept by preference. Unmarked numbers belong to inactive results. No stated cut-off is given here; in the data, active means activation above about 47%; inactive means the rest.

In the experiment the target is Aryl hydrocarbon receptor (Homo sapiens) (UniProt P35869). Briefly: AHR activators, primary screen, cell-based, luminescence, luciferase reporter, human (AID 2796).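 Further: 0% = vehicle wells and 100% = reference agonist.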 Conditions: AHR-responsive luciferase reporter cells, at 5 µM, hits give high values. On the technique in general: In a reporter assay the amount or activity of a reporter protein is the signal.
Chain of Aryl hydrocarbon receptor (Homo sapiens) (P35869 whole entry, looked up): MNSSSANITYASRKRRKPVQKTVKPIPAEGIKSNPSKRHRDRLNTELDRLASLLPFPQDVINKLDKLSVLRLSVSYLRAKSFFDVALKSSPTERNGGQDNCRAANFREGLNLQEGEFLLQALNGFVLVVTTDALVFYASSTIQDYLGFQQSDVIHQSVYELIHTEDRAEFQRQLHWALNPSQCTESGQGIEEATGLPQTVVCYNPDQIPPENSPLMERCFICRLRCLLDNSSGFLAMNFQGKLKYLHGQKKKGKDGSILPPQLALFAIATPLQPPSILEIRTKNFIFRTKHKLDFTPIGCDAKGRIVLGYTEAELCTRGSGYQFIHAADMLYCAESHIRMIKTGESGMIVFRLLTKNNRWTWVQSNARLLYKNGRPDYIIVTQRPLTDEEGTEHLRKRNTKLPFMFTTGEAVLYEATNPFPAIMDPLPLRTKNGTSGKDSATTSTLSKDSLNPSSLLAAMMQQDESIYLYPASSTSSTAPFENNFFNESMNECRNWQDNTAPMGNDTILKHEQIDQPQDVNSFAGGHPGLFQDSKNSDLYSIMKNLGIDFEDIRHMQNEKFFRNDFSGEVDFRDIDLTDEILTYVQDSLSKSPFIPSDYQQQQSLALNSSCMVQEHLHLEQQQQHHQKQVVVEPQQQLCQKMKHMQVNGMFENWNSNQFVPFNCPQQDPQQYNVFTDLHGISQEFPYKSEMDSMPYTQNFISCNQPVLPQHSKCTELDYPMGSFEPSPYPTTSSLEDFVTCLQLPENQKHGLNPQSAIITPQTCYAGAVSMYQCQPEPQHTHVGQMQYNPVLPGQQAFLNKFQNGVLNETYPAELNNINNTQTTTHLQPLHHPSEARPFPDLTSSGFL
As to `COc1ccccc1-c1cnn2c(N3CCOCC3)cc(C)nc12`, the activation is 34.4%. For the compound `CC(C)=CCN1CCN(Cc2ccc(Oc3ncccn3)cc2)CC1CCO` (stereo not drawn), the activation is -1.11%.

As to `CC(C)C[C@H](CO)Nc1nc(N(C)c2cccc(Cl)c2)c2ncn(C(C)C)c2n1`, the activation is 14.5%. Then `Cc1c(CN2CC[C@@H](N3CCN(c4ccccn4)CC3)[C@H](O)C2)[nH]c2ccc(F)cc12`, with 2.27%; and `COc1cccc(C2c3[nH]c4ccccc4c3CCN2Cc2cccc(C)n2)c1` (stereo not drawn), with 17.2%. Then `N#CC1=C(N)Oc2c(sc3ccccc23)C1c1ccco1` (stereo not drawn), with 74.7% (active); and `CCOC(=O)/C=C/CN(C(=O)OC(C)(C)C)S(=O)(=O)N1CC=CC1`, with -1.1%; and `CCOC(=O)Cc1csc(SCc2cc(=O)oc3cc(O)ccc23)n1`, with -1.46%.

In the case of `CCOc1cc(/C=N/O)ccc1OCc1ccccc1F`, the activation was 50.4% (active). Next, `COc1ccc(CCNC(=O)c2ccc(CS(=O)(=O)c3ccc(Br)cc3)o2)cc1OC`: 2.36%; `Cc1cc(Br)ccc1NC(=O)c1cnc(N2CCN(c3ccccn3)CC2)c2ccccc12`: 20.2%. With `Cc1sc2ncnc(N3CCC(C(=O)Nc4nc5ccc(Cl)cc5s4)CC3)c2c1C`, the activation was 12.5%. `COc1ccc(Nc2nc(=O)[nH]nc2C)cc1`: the activation is -3.65%. Regarding `COc1ccc(OC)c(-c2csc(NC(=O)C3=NNC(=O)CC3)n2)c1`, the activation was 12.8%. For the compound `O=C(NC1CCCC1)C1CCN(C(=O)Nc2cccc(Cl)c2)CC1`, the activation is 0.72%. `COCCSc1nnc(NC(=O)CCS(=O)(=O)Cc2ccccc2)s1`: the activation is 22.7%. Next, `Cc1cccc2nc(CSc3nc4[nH]ncc4c(=O)n3-c3cccc(Cl)c3)cc(=O)n12`: 2.86%; `O=C(CC1Nc2ccccc2NC1=O)Nc1ccccc1NC(=O)CC1Nc2ccccc2NC1=O` (stereo not drawn): 47.5% (active). Next, `O=C(Nc1ccc(Cl)cn1)c1cnn2cccnc12`: 129% (active); `N#Cc1cc([N+](=O)[O-])ccc1NC(=O)COC(=O)c1cnccn1`: 10.8%; `CCOP(=O)(OCC)C(Nc1ccc([N+](=O)[O-])cc1)c1ccc(Cl)cc1` (stereo not drawn): 0.69%. Then `NS(=O)(=O)c1ccc(N=Nc2c(O)[nH]c3ccc(Br)cc23)cc1`, with -10.5%; and `Cc1[nH]n(-c2ccccc2)c(=O)c1/C=N/NC(=O)c1ccoc1C`, with 24.8%; and `Clc1ccc(-c2cc(C3CCNCC3)[nH]n2)c(Cl)c1`, with -7.18%. Regarding `COC(=O)c1cc(C(=O)OCC(=O)Nc2cc(C)on2)cc([N+](=O)[O-])c1`, the activation is 0.26%. Then `O=C(N/N=C/c1ccco1)c1csc2c1CCCC2`, with 8.16%; and `CC(C)N(Cc1nc(-c2ccc3c(c2)OCO3)no1)CC1CCC(=O)N1` (stereo not drawn), with 16.6%. Take `O=C(N/N=C/c1c(Cl)[nH]c2ccccc12)c1sc2ccccc2c1Cl`: the activation was 74.3% (active). Next, `COc1ccc(N(Cc2ccc(N(C)C)cc2)C(=O)c2ccc(S(C)(=O)=O)cc2)cc1`: -2.92%. In the case of `CCCN(C(=O)CSc1nnc(N)s1)c1c(N)n(Cc2ccccc2)c(=O)[nH]c1=O`, the activation is 0.7%. Then `CCOc1ccc(C2c3[nH]c4ccccc4c3CCN2Cc2cn(CC)nc2C)cc1` (stereo not drawn), with 58.7% (active); and `COc1cccc(CNS(=O)(=O)c2cc3c(cc2C)n(C)c(=O)c(=O)n3C)c1`, with -0.05%; and `O=C(Nc1cc(C(F)(F)F)ccc1Cl)c1cc(C2CC2)on1`, with 20.4%. Next, `COCCCNc1nc2c(-c3cccc(C(F)(F)F)c3)nnn2c2ccccc12`: 29%; `OCCCNc1nc(-c2ccccc2)c2cc(Cl)ccc2n1`: 3.68%.

Consider `COc1ccccc1CNC(=O)c1ccc(CS(=O)(=O)c2ccccc2)o1`, for which the activation is -0.56%. Then `CN(C)c1ccc(NC(=O)CN2C3CCCC2CC(NC(=O)c2ccccc2)C3)cc1` (stereo not drawn), with 7.23%; and `Cc1cc(C)nc(N/N=C/c2c(C)oc3ccccc23)n1`, with 11.9%. Then `COc1cccc(-c2nn(C)c3sc(C(=O)N4CCN(c5ccccc5)CC4)cc23)c1`, with 9.25%.

On to `COc1ccc(OC)c(/C=N/NC(=O)c2ccc[n+](CC(=O)c3ccccc3)c2)c1`, for which the activation was 12.9%. Take `COc1ccccc1C1=CC(=O)CCC1`: the activation was 0.36%. Then `Fc1cccc(CSc2nnc3ccc(-c4ccncc4)nn23)c1`, with 4.81%. Then `COCC(=O)Nc1c(C(=O)N2CCCC2)oc2ccccc12`, with 74.5% (active). For the compound `Cc1ccc(NS(=O)(=O)c2ccc(N/N=C/c3ccccc3OCC(=O)O)c([N+](=O)[O-])c2)c(C)c1`, the activation is 2.69%. Then `O=C(Nc1cccc(S(=O)(=O)N2CCCCC2)c1)c1ccc2c(c1)OCO2`, with 56% (active). Then `COc1cc(C2OC(c3cc(OC)c(OC)c(OC)c3)C(C)C2C)cc(OC)c1OC` (stereo not drawn), with 3.59%; and `c1ccc(-n2nc3ccccc3n2)cc1`, with -5.11%; and `O=C(CCCN1CCc2[nH]c3ccc(F)cc3c2C1)c1ccc(F)cc1`, with 2.64%.

As for `CC[C@@]12C(=O)N(c3ccccc3)C(=O)N1[C@H](c1ccc(Br)cc1)[C@@H]1C(=O)N(C(C)(C)C)C(=O)[C@@H]12`, the activation is -0.76%.

For `Nc1nc(O)c(CC(=O)O)s1`, the activation was 1.52%. Consider `O=C(NN=Cc1ccc(N2CCOCC2)cc1)c1cc2ccccc2cc1O`, for which the activation was 11.3%. Next, `NS(=O)(=O)c1ccc(NC(=S)NC(=O)c2cccnc2)cc1`: 56.7% (active); `CC1(C)Oc2ccc(C(=O)N3CCOCC3)cc2N(CC(=O)Nc2ccccc2)C1=O`: 1.48%; `CCN(CC)C(=O)CC1(c2ccccc2OC)CCOC(C(C)C)C1` (stereo not drawn): -3.4%. Next, `O=C(Nc1cccc(Cl)c1)C1CCCN(c2cnccn2)C1` (stereo not drawn): 82.4% (active).

Consider `O=c1cc(Cn2nnc(-c3ccc(Cl)cc3)n2)nc2sccn12`, for which the activation is 3.29%. Then `Cc1cccc(N=C2NN=C(c3c[nH]c4ccccc34)CS2)c1`, with 99.4% (active); and `COc1cc(NC(=O)c2ccc(-c3csc(C)n3)cc2)c(OC)cc1Cl`, with 98.4% (active); and `Cc1cc(C)nc(SCc2nnc(SCC(=O)OC3CCCCC3)o2)n1`, with 0.2%. For the compound `O=C(Nc1cc(C(F)(F)F)ccc1Cl)C(=O)N1CCCCC1`, the activation was 4.43%.

On to `O=C(Nc1sc2c(c1C(=O)O)CCC2)c1ccccc1F`, for which the activation is 13.6%.

With `Brc1ccc(-c2noc(-c3ccccc3)n2)o1`, the activation is 122% (active).

Consider `Clc1ccc(Cl)c(Oc2ccc(Oc3nc(Cl)ccc3Cl)cc2)n1`, for which the activation was -1.7%. Then `Cc1ccc(-n2[nH]c(C)c(/C=N/NC(=O)c3cccc([N+](=O)[O-])c3)c2=O)cc1C`, with 15.9%; and `CCOC(=O)C1(CCOc2ccccc2)CCN(Cc2cc(OC)cc(OC)c2)CC1`, with 7.35%; and `O=C(c1ccc(F)cc1)N1CCC(n2nnc3ccccc32)CC1`, with -1.01%.

On to `O=C(CNC(=O)c1ccc2ccccc2c1)Nc1ncccc1O`, for which the activation is 10.7%. With `Cc1ccsc1C(=O)OCC(=O)Nc1cccc(F)c1`, the activation is -0.75%. Next, `COc1cc([N+](=O)[O-])ccc1NC(=O)CN1CCCC1`: 4.3%. Next, `Cn1c(=O)c2c(ncn2CC(COCc2ccccc2Cl)OCc2ccccc2Cl)n(C)c1=O` (stereo not drawn): 0.3%; `Cn1c(SCC(=O)c2ccc(F)cc2)nnc1-c1ccccn1`: -0.55%.

For the compound `Cn1nnnc1SCC(=O)Nc1nc2ccccc2s1`, the activation was 50.3% (active). Then `COc1cc2[nH]c(=S)n(CCN3CCCCC3C)c(=O)c2cc1OC` (stereo not drawn), with 7.8%. Next, `O=C(Nc1nnc(C2CC2)s1)c1ccccn1`: -1.71%; `CCc1ccc(Oc2nc([N+](=O)[O-])nn2C)cc1`: -3.57%. Then `O=C(c1ccc(N2CCOCC2)c([N+](=O)[O-])c1)N1CCN(S(=O)(=O)c2cccs2)CC1`, with -4.2%.

With `Cc1cc(Nc2ccc(Br)cc2F)n2ncnc2n1`, the activation was 7.31%. For the compound `COc1ccccc1NC(=O)C1=C(C)NC(=O)NC1c1ccc(C)s1` (stereo not drawn), the activation is 5.73%.

In the case of `OC(c1ccc(Cl)cc1)C(CN1CCOCC1)c1ccccc1` (stereo not drawn), the activation is 2.39%.

With `O=C(c1ccc(Cl)c([N+](=O)[O-])c1)N1CCN(c2ccccc2)CC1`, the activation is 2.09%. Next, `COc1ccccc1Nc1ncnc2c1oc1ccccc12`: 86.1% (active); `COc1cc(/C=C/C(=O)OCC(=O)NC2CC2)cc(OC)c1OC`: 1.12%. With `CC(c1ccco1)N(C(=O)COc1ccccc1[N+](=O)[O-])c1ccccn1` (stereo not drawn), the activation was 1.97%. Consider `O=C(CN(C(=O)CNC(=O)c1cccs1)c1cccc(F)c1)NC1CCCCC1`, for which the activation was 1.69%. Then `O=[N+]([O-])c1ccc2c(c1)Nc1nc3ccccc3nc1N2`, with 36.9%. Next, `CN(C)C(=O)COC(=O)c1cccc(S(=O)(=O)N2CC3(C)CC2CC(C)(C)C3)c1` (stereo not drawn): -0.48%; `CC(=O)Nc1cccc(Nc2nc(-c3cccs3)nc3ccccc23)c1`: 51.4% (active); `C=CCc1cccc2cc(C(=O)Nc3ccc(NC(C)=O)cc3)c(=O)oc12`: 16.9%. For `CN(C)c1nc(Nc2ccc(Cl)c(Cl)c2)nc(N(C)C)n1`, the activation was 130% (active).

For the compound `CCn1c2ccccc2c2cc(CC(N)=O)ccc21`, the activation was 1.45%. In the case of `CN(C(=O)COC(=O)Cn1cnc2c1c(=O)n(C)c(=O)n2C)C1(C#N)CCCCC1`, the activation is -0.97%. Then `Cc1ccc(S(=O)(=O)N(C)C)cc1NC(=O)CN1c2cccc3cccc(c23)S1(=O)=O`, with 5.14%.

As to `Oc1ccc(-c2[nH]ncc2-c2nc3ccccc3s2)c(O)c1`, the activation is 48.9% (active).

`CCOc1ccc(NC(=O)CCS(=O)(=O)c2ccc3c(c2)CCCN3C(=O)CC)cc1`: the activation was 4.35%. Turning to `Brc1ccc(-c2csc(N/N=C/c3ccc4c(c3)OCO4)n2)cc1`, the activation was 58% (active). For the compound `Nc1c(C(=O)c2cccs2)sc2nsc(SCCN3CCCCC3)c12`, the activation is 25.2%. Next, `O=C1C2C3C=CC(C4CC34)C2C(=O)N1c1nccs1` (stereo not drawn): 0.87%; `Cc1ccc(C)c(NC(=O)C(OC(=O)c2ccc(C)s2)c2ccccc2)c1` (stereo not drawn): 29.4%.
